From the supplement of paper PMC10646978
± gives the standard deviation.

Legend:
Conditions in all cases: modulator concentration 10 µM
[1] = test system: RAW-Dual (murine macrophage reporter line); test: NF-kB reporter (SEAP) activity fold change vs agonist alone; higher = enhanced NF-kB activity
Procedure, shortened: (§1)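 Overnight stimulation with a PRR agonist followed pre-incubation for 1 hour at 37 °C with compound at 10 μM final. This was done in RAW-Dual murine macrophage reporter cells seeded at 50 000 per well in 384-well plates. NF-κB (SEAP, QUANTI-Blue absorbance at 620 nm) and IRF (Lucia luciferase, QUANTI-Luc luminescence) were read from the supernatant. Each reporter's fold change relative to the mean agonist-only control on the same plate was averaged over replicate plates.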

[2] = test system: RAW-Dual (murine macrophage reporter line); test: IRF reporter (Lucia luciferase) activity fold change vs agonist alone; higher = enhanced IRF activity
Procedure, shortened: as §1

[3] = test system: RAW-Dual (murine macrophage reporter line); test: viability score (confluency relative to resting cells, overnight) (fraction); higher = more viable, active = viable (0.7 or more)
Procedure, shortened: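 RAW-Dual macrophages in 384-well plates were incubated overnight with compound, final concentration 10 μM. Confluency images from IncuCyte were processed in IncuCyte software into two masks covering all imaged wells. The viability score is each well's confluency relative to resting cells, and a compound met the cutoff when both masks exceeded 70% of resting cells.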

[4] = agonist: CpG ODN 1826 0.5 ug/mL

Row | SMILES | NF-kB reporter [1, 4] | NF-kB reporter ([1]; agonist: LPS 0.1 ug/mL) | NF-kB reporter ([1]; agonist: MPLA […]) | IRF reporter ([2]; agonist: 3'3'-cGAMP 10 ug/mL) | IRF reporter ([2]; agonist: LPS 0.1 ug/mL) | IRF reporter ([2]; agonist: MPLA […]) | viability score [3]
1 | O=[N+]([O-])c1ccc(CSc2nc3ccccc3[nH]2)cc1 | 0.971 ± 0.076 | 0.87 ± 0.048 | 1.01 ± 0.024 | 0.834 ± 0.048 | 1.02 ± 0.13 | 1.12 ± 0.11 | 0.995 (active)
2 | Cc1nnc(NC(=O)c2ccccc2C(=O)O)s1 | 0.982 ± 0.13 | 0.969 ± 0.063 | 0.983 ± 0.051 | 1.11 ± 0.28 | 1.01 ± 0.055 | 1.04 ± 0.085 | 0.998 (active)
3 | Cc1[nH]c(=O)c(C#N)cc1-c1ccncc1 | 1.34 ± 0.19 | 1.26 ± 0.28 | 2.34 ± 1.3 | 0.895 ± 0.027 | 1.31 ± 0.15 | 1.34 ± 0.2 | 0.99 (active)
4 | CN1CCN(c2nc3c(=O)[nH]cnc3n2C2OC(CO)C(O)C2O)CC1 (configuration not stated) | 0.979 ± 0.11 | 1.03 ± 0.071 | 0.904 ± 0.084 | 1.01 ± 0.089 | 1.22 ± 0.082 | 1.08 ± 0.25 | 1.01 (active)
5 | CCCc1nc2ccccc2n1C(=O)C=CC(=O)O | 0.789 ± 0.061 | 0.833 ± 0.06 | 1.13 ± 0.17 | 0.981 ± 0.046 | 1.46 ± 0.12 | 1.59 ± 0.16 | 1 (active)
6 | Cc1ncsc1C(=O)NC1CCC(F)(F)CC1 | 1.06 ± 0.068 | 1.1 ± 0.088 | 0.991 ± 0.033 | 0.68 ± 0.034 | 1.01 ± 0.057 | 1 ± 0.1 | 0.999 (active)
7 | COc1cc(NC(=O)COc2ccc(C(C)C)c(C)c2)c(OC)cc1Cl | 0.818 ± 0.038 | 1.04 ± 0.1 | 1.71 ± 0.75 | 1.01 ± 0.047 | 1.25 ± 0.19 | 1.28 ± 0.39 | 0.96 (active)
8 | CC(=O)NC(c1ccccc1)c1c(OC(=O)COc2ccccc2)ccc2ccccc12 (configuration not stated) | 0.73 ± 0.062 | 0.878 ± 0.049 | 0.714 ± 0.044 | 1.24 ± 0.062 | 0.987 ± 0.08 | 0.948 ± 0.12 | 1.01 (active)
9 | COc1ccc2cc1Oc1ccc(cc1)C[C@H]1c3c(cc4c(c3Oc3cc5c(cc3OC)CCN(C)[C@@H]5C2)OCO4)CCN1C | 0.195 ± 0.011 | 1.09 ± 0.091 | 0.928 ± 0.059 | 0.786 ± 0.045 | 0.931 ± 0.099 | 0.889 ± 0.12 | 0.991 (active)
10 | COc1cc2ccc(=O)oc2cc1O | 1.04 ± 0.31 | 0.862 ± 0.062 | 0.892 ± 0.057 | 0.909 ± 0.053 | 1.11 ± 0.17 | 0.946 ± 0.12 | 1 (active)
11 | CC(=NOCON=C(C)c1ccc(F)cc1F)c1ccc(F)cc1F | 0.843 ± 0.067 | 0.907 ± 0.062 | 0.974 ± 0.086 | 0.991 ± 0.05 | 1.39 ± 0.085 | 1.53 ± 0.15 | 1 (active)
12 | COC(=O)N[C@H](C(=O)N1CCC[C@H]1c1ncc(-c2ccc(-c3ccc(-c4cnc([C@@H]5CCCN5C(=O)[C@@H](NC(=O)OC)C(C)C)[nH]4)cc3)cc2)[nH]1)C(C)C.Cl.Cl | 0.437 ± 0.029 | 0.513 ± 0.032 | 0.759 ± 0.045 | 1.27 ± 0.042 | 1.85 ± 0.48 | 1.99 ± 0.46 | 0.204 (inactive)
13 | COC(=O)CNC(c1ccccc1)c1cc(Br)ccc1NC(=O)c1ccccc1Cl (configuration not stated) | 0.675 ± 0.059 | 1.08 ± 0.092 | 0.963 ± 0.091 | 1 ± 0.037 | 1.78 ± 0.17 | 1.59 ± 0.16 | 1.01 (active)
14 | S=C(NCc1ccc2c(c1)OCO2)N1CCN(c2ncnc3c2oc2ccccc23)CC1 | 0.943 ± 0.19 | 1.6 ± 0.5 | 2.24 ± 0.18 | 0.623 ± 0.021 | 1.35 ± 0.27 | 1.96 ± 0.42 | 0.958 (active)
15 | CC(C)c1cc(-c2n[nH]c(=O)n2-c2ccc3c(ccn3C)c2)c(O)cc1O | 0.0963 ± 0.0078 | 0.155 ± 0.012 | 0.681 ± 0.062 | 1.08 ± 0.059 | 1.22 ± 0.09 | 1.41 ± 0.12 | 0.542 (inactive)
16 | COc1ccc(NC(=O)c2ccc(C(=N)N(C)C)cc2)c(C(=O)Nc2ccc(Cl)cn2)c1 | 0.892 ± 0.33 | 1.18 ± 0.061 | 1.1 ± 0.11 | 0.837 ± 0.043 | 1.05 ± 0.13 | 1.22 ± 0.26 | 0.994 (active)
17 | Cc1cc(CNC(=O)CCc2ccc(C(F)(F)F)cc2)c(C)o1 | 1.09 ± 0.061 | 1.01 ± 0.089 | 0.877 ± 0.038 | 1.2 ± 0.069 | 1.14 ± 0.068 | 1.25 ± 0.33 | 0.957 (active)
18 | Cc1ccc(CN2C3=NCCCN3c3ccccc32)cc1.Cl | 0.294 ± 0.047 | 1.25 ± 0.13 | 1.32 ± 0.17 | 0.881 ± 0.026 | 1.27 ± 0.17 | 1.34 ± 0.2 | 0.999 (active)
19 | CCCCCCc1ccc(O)cc1O | 1.02 ± 0.14 | 0.919 ± 0.21 | 0.874 ± 0.058 | 0.588 ± 0.057 | 1.2 ± 0.23 | 1.2 ± 0.13 | 0.298 (inactive)
20 | Brc1ccc2ncnc(N3CCOCC3)c2c1 | 1.17 ± 0.097 | 1.39 ± 0.098 | 1.13 ± 0.05 | 0.357 ± 0.087 | 0.515 ± 0.039 | 0.592 ± 0.084 | 1 (active)
21 | CCOc1ccc2oc(-c3ccccc3)c(C(=O)N3CCN(C)CC3)c2c1 | 1.03 ± 0.052 | 1.09 ± 0.087 | 1.03 ± 0.05 | 1.05 ± 0.053 | 1.15 ± 0.13 | 1.26 ± 0.31 | 0.966 (active)
22 | Cc1cc(=O)n2c(-c3cccc(NC(=O)c4ccc(C(F)(F)F)cc4)c3)csc2n1 | 0.824 ± 0.044 | 1.12 ± 0.09 | 1.68 ± 0.46 | 0.731 ± 0.035 | 1.28 ± 0.21 | 1.5 ± 0.44 | 0.99 (active)
23 | COc1ccc(OC)c(S(=O)(=O)N2CCC(Oc3nc4c(C)cccc4s3)CC2)c1 | 0.687 ± 0.039 | 0.889 ± 0.092 | 1.02 ± 0.072 | 0.741 ± 0.042 | 1.15 ± 0.26 | 1.41 ± 0.57 | 0.908 (active)
24 | O=c1ccc(-c2ccncc2)nn1CC1CCN(CC(F)(F)F)CC1 | 0.924 ± 0.046 | 0.973 ± 0.077 | 0.955 ± 0.051 | 0.858 ± 0.043 | 0.884 ± 0.07 | 0.832 ± 0.17 | 0.964 (active)
25 | CNC(=O)c1ccccc1Sc1ccc2c(/C=C/c3ccccn3)n[nH]c2c1 | 0.626 ± 0.11 | 0.729 ± 0.25 | 0.813 ± 0.061 | 0.0229 ± 0.0024 | 0.485 ± 0.12 | 0.259 ± 0.048 | 0.897 (active)
26 | CCSc1nc(-c2cccs2)cc(C(F)(F)F)c1C#N | 0.77 ± 0.078 | 1.05 ± 0.069 | 1.66 ± 0.063 | 0.904 ± 0.13 | 1.18 ± 0.12 | 1.9 ± 0.25 | 0.999 (active)
